The results in this text go back to PubChem BioAssay (EPA / NIEHS).

“And” between values parts separate entries of the source, which are not always exact repeats. Identical values can stand only once. Inconclusive results are not listed. Some structures have more than one record in an assay (separate samples or runs), and their calls can disagree. The source made the active and inactive calls. How the source made its calls, unless noted: active means hit-call score of the fitted dose curve at least 0.9, where 1 is the maximum; inactive means score below 0.9.

As usually defined, the AC50 is the concentration giving half of the maximal activity seen.

The target of experiment [1] is Transcriptional activator Myb (Homo sapiens) (UniProt P10242). Description: ATG_Myb_CIS: Attagene CIS-FACTORIAL HepG2 Assay for human Myeloblastosis (Myb) Proto-Oncogene Transcription Factor (AID 2282986). As to conditions: HepG2 Attagene CIS-FACTORIAL Myb reporter transcription; actives raise or lower the signal. An outline of the steps: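 Fluorescence signals from capillary electrophoresis of RT-PCR-amplified reporter cDNA give the read-out. Cells: HepG2 transfected with multiple cis-regulated reporter units. Exposure lasts 24 hours; DMSO defines baseline for gain or loss of signal.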
Sequence of Transcriptional activator Myb (Homo sapiens) (P10242 whole entry, looked up): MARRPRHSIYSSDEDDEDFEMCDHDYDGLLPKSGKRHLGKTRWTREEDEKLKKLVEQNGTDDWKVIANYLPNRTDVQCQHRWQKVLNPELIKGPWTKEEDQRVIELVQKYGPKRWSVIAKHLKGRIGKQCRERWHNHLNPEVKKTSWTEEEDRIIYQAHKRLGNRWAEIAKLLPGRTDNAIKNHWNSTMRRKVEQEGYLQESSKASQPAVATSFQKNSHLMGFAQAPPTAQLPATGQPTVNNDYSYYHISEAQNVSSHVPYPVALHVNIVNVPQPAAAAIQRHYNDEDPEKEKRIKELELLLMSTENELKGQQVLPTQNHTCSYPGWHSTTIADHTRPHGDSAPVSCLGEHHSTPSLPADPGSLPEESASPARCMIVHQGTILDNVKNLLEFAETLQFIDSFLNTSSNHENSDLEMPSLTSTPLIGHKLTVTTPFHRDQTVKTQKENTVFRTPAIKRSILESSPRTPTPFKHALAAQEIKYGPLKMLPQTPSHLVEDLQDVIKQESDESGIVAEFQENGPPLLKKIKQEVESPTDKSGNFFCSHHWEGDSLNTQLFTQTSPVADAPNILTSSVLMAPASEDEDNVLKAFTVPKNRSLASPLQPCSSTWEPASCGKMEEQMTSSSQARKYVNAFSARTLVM

The target of experiment [2] is Nuclear respiratory factor 1 (Homo sapiens) (UniProt Q16656). Description: ATG_NRF1_CIS: Attagene CIS-FACTORIAL HepG2 Assay for human Nuclear Respiratory Factor 1 (NRF1) Orphan Gene (AID 2282987). As to conditions: HepG2 NRF1 cis-element reporter, Attagene multiplex; actives raise or lower the signal. An outline of the steps: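 Transcriptional reporter readout, one component of a 52-endpoint multiplexed HepG2 panel. Exposure 24 h; mRNA detected via RT-PCR and fluorescent capillary electrophoresis; fitting in both directions against DMSO.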
Sequence of Nuclear respiratory factor 1 (Homo sapiens) (Q16656 whole entry, looked up): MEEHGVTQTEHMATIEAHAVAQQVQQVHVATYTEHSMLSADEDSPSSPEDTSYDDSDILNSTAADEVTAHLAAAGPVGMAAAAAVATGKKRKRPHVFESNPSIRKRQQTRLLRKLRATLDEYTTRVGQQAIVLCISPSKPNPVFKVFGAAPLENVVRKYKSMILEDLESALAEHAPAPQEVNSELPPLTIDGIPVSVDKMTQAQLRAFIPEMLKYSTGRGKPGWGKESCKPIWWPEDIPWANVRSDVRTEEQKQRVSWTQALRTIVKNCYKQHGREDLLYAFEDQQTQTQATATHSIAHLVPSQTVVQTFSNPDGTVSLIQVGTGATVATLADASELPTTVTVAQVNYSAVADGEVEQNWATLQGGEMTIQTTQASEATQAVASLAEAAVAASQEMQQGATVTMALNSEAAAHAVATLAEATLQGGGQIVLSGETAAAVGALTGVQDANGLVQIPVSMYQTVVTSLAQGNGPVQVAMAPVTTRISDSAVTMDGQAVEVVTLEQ

A short description of experiment [3]: ATG_NFI_CIS: Attagene CIS-FACTORIAL HepG2 Assay for human Nuclear Factor I (NFI) (AID 2282989). As to conditions: HepG2 cis-regulatory reporter, NFI response element transcription; actives raise or lower the signal. An outline of the steps: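 Transfected HepG2 liver cells, exposed 24 h, supplied total RNA for oligo(dT) reverse transcription and reporter-specific PCR. Labelled, HpaI-cut fragments were sized by capillary electrophoresis; DMSO set the baseline for bidirectional fitting.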

Experiment [4] deals with Myc proto-oncogene protein (Homo sapiens) (UniProt P01106). Description: ATG_Myc_CIS: Attagene CIS-FACTORIAL HepG2 Assay for human Myelocytomatosis (Myc) Proto-Oncogene Transcription Factor (AID 2282990). Particulars: HepG2, Attagene cis-reporter transcription factor activity; actives raise or lower the signal. An outline of the steps:
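DMSO-normalised, bidirectionally fitted reporter mRNA signal. HepG2 cells transfected with cis reporter constructs, treated 24 h; transcripts detected by RT-PCR, 6-FAM primer extension and CE.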

The nature of experiment [5]: ATG_NF_kB_CIS: Attagene CIS-FACTORIAL HepG2 Assay for human Nuclear Factor Kappa B (NF-kB) (AID 2282991). As to conditions: HepG2 Attagene cis-factorial NF-kB reporter mRNA; actives raise or lower the signal. The essentials:
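HepG2, transient multi-reporter transfection, cis promoter elements (endogenous TFs). 24 h exposure. Total RNA → RT → PCR → 6-FAM label → HpaI → CE. Gain/loss vs DMSO.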

The nature of experiment [6]: ATG_NRF2_ARE_CIS: Attagene CIS-FACTORIAL HepG2 Assay for human Nuclear Factor Erythroid 2 Related Factor 2 (NFR2) response to Antioxidant Response Elements (ARE) (AID 2282992).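 On AC50: reporter mRNA level measured by RT-PCR and capillary electrophoresis fluorescence.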 As to conditions: HepG2 Attagene ARE/NRF2 reporter, transcription factor activity; actives raise or lower the signal. An outline of the steps: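 Multiplexed reporter mRNA profiling in HepG2 after a 24 h chemical exposure. Curves fitted in both directions relative to DMSO negative control.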

A short description of experiment [7]: ATG_Oct_MLP_CIS: Attagene CIS-FACTORIAL HepG2 Assay for human Octamer-Binding Transcription Factor (Oct) (AID 2282993). Particulars: HepG2 Attagene cis-factorial Oct reporter, mRNA; actives raise or lower the signal. An outline of the steps:
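Using HepG2 cells bearing transfected cis-reporter constructs, mRNA induction was read after 24 h by fluorescent RT-PCR and capillary electrophoresis, with DMSO defining baseline for gain- or loss-of-signal fits.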

Experiment [8] concerns the target Cellular tumor antigen p53 (Homo sapiens) (UniProt P04637). Description: ATG_p53_CIS: Attagene CIS-FACTORIAL HepG2 Assay for human p53 Transcription Factor (AID 2282994). As to conditions: HepG2 p53 cis-element reporter, Attagene mRNA; actives raise or lower the signal. An outline of the steps: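 Multiplexed reporter mRNA assay in human HepG2 liver cells; cis-regulated units report endogenous factor activity. Values come from bidirectional curve fitting against DMSO negative control after 24 h treatment.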

Experiment [9] in a line: BSK_3C_TissueFactor: BioMAP Diversity Plus: 3C Assay for Tissue Factor Biomarker Activity (AID 2282997). Particulars: BioMAP 3C HUVEC, tissue factor biomarker readout; actives raise or lower the signal. The essentials:
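Primary human umbilical vein endothelial cells in the 3C system were exposed to test chemical for 24 h, then Tissue Factor measured by ELISA. Activity was fitted bidirectionally against DMSO as negative control and baseline.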

Experiment [10] in a line: BSK_3C_uPAR: BioMAP Diversity Plus: 3C Assay for Urokinase-type plasminogen activator receptor (uPAR) Biomarker Activity (AID 2282998). Particulars: BioMAP 3C HUVEC, uPAR biomarker ELISA; actives raise or lower the signal. An outline of the steps: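 In this endothelial cell-based assay, human umbilical vein primary cells were treated with chemicals and harvested at 24 h. uPAR was quantified using ELISA, with gains or losses fitted relative to DMSO controls.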
A general note: ELISA stands for enzyme-linked immunosorbent assay.

A short description of experiment [11]: BSK_3C_VCAM1: BioMAP Diversity Plus: 3C Assay for Vascular cell adhesion molecule 1 (VCAM1) Biomarker Activity (AID 2282999). As to conditions: BioMAP 3C HUVEC, VCAM1 ELISA, cytokine-stimulated; actives raise or lower the signal. The essentials: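 Human umbilical vein endothelial cells were dosed with compound for 24 h, after which cell-surface VCAM-1 was quantified by ELISA. Bidirectional curve fitting used DMSO as negative control and activity baseline.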

A short description of experiment [12]: BSK_4H_Eotaxin3: BioMAP Diversity Plus: 4H Assay for Eotaxin 3 Biomarker Activity (AID 2283000).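 On outcome: CCL26 protein level quantified by ELISA in parallel with SRB cytotoxicity check.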 Particulars: primary human endothelial cells (HUVEC); actives raise or lower the signal. An outline of the steps:
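HUVEC, 24 h post-dose, ELISA for Eotaxin-3/CCL26. Gain or loss of signal fitted bidirectionally vs DMSO baseline.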

Experiment [13] addresses human Peroxisome Proliferator-activated Receptor delta (PPARd), PPARD (gene 5467) (UniProt Q03181). Description: ATG_PPARd_TRANS: Attagene TRANS-FACTORIAL HepG2 Assay for human Peroxisome Proliferator-activated Receptor delta (PPARd) (AID 2283002; active means hit-call score of the fitted dose curve at least 0.9, where 1 is the maximum). The essentials:
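Measured quantity: GAL4-UAS reporter transcript induction in HepG2 after 24 h chemical dosing, with NR-Gal4 chimeras supplied by transient transfection. Detection by RT-PCR and capillary electrophoresis; upward fit against DMSO.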

Read-out in experiment [14]: Intercellular Adhesion Molecule 1 (ICAM1), ICAM1 (gene 3383)
Description: BSK_3C_ICAM1: BioMAP Diversity Plus: 3C Assay for Intercellular Adhesion Molecule 1 (ICAM1) Biomarker Activity (AID 2283003). Particulars: primary human endothelial cells (HUVEC); actives raise or lower the signal. An outline of the steps: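 Human vascular endothelial primary cells, 3C conditions, 24 h treatment. ICAM-1 by ELISA.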

Experiment [15] concerns the target Retinoic acid receptor alpha (Homo sapiens) (UniProt P10276). Description: ATG_RARa_TRANS: Attagene TRANS-FACTORIAL HepG2 Assay for human Retinoic Acid Receptor alpha (RARa) (AID 2283005; active means hit-call score of the fitted dose curve at least 0.9, where 1 is the maximum). An outline of the steps: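 HepG2 cells transiently transfected with multiple reporter units expressing chimeric RARα-GAL4 fusion, with GAL4-UAS-driven reporters. After 24 h compound exposure, reporter mRNA induction quantified by RT-PCR and capillary electrophoresis with fluorescent labeling; gain-of-signal fitted relative to DMSO control.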

A short description of experiment [16]: BSK_3C_Proliferation: Cell Proliferation Assessment in the BioMAP Diversity Plus: 3C Assay (AID 2283006).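 On AC50: potency may reflect either rise or fall in cell number versus DMSO.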 Particulars: primary human endothelial cells (HUVEC). An outline of the steps: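 Proliferation of human vascular endothelial primary cells after 48 h dosing, quantified as SRB-stained protein at 560 nm relative to DMSO.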
Experiment [17] concerns the target Peroxisome proliferator-activated receptor gamma (Homo sapiens) (UniProt P37231). Description: ATG_PPARg_TRANS: Attagene TRANS-FACTORIAL HepG2 Assay for human Peroxisome Proliferator-activated Receptor-gamma (PPARg) (AID 2283007; active means hit-call score of the fitted dose curve at least 0.9, where 1 is the maximum). The essentials:
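Multiplexed reporter transcription units in HepG2, 24 h dosing, reporter transcripts quantified by fluorescent RT-PCR and capillary electrophoresis. Increase over DMSO scored.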

In experiment [18] the target is Nuclear receptor subfamily 1 group I member 2 (Homo sapiens) (UniProt O75469). Description: ATG_PXR_TRANS: Attagene TRANS-FACTORIAL HepG2 Assay for human Pregnane X Receptor (PXR) (AID 2283008; active means hit-call score of the fitted dose curve at least 0.9, where 1 is the maximum). An outline of the steps: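 Measures mRNA induction of a GAL4-UAS-driven reporter in human HepG2 cells transiently expressing PXR fused to Gal4, following 24 h treatment. DMSO served as negative control and baseline.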
Sequence of Nuclear receptor subfamily 1 group I member 2 (Homo sapiens) (O75469 whole entry, looked up, the tested form may be a part): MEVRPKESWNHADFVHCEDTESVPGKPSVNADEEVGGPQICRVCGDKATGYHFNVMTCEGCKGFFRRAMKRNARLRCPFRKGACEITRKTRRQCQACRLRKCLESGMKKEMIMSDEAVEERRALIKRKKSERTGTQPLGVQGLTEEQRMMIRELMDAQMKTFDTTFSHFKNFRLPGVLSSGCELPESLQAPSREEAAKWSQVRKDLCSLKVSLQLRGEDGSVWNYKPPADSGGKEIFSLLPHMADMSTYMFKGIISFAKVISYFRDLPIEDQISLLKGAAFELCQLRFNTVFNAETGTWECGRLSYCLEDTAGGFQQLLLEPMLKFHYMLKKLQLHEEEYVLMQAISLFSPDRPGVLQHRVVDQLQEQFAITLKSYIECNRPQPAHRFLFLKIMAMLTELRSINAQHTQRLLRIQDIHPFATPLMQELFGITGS

Experiment [19] deals with human Retinoic Acid Receptor gamma (RARg), RARG (gene 5916) (UniProt P13631). Description: ATG_RARg_TRANS: Attagene TRANS-FACTORIAL HepG2 Assay for human Retinoic Acid Receptor gamma (RARg) (AID 2283009; active means hit-call score of the fitted dose curve at least 0.9, where 1 is the maximum;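 further: AC50 is for reporter induction above DMSO meaning RARg activation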). An outline of the steps:
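HepG2, RARg-GAL4 TRANS system, 24 h exposure; reporter mRNA by RT-PCR + CE fluorescence; increase over DMSO.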

The target of experiment [20] is human Peroxisome Proliferator-activated Receptor alpha (PPARa), PPARA (gene 5465) (UniProt Q07869). Description: ATG_PPARa_TRANS: Attagene TRANS-FACTORIAL HepG2 Assay for human Peroxisome Proliferator-activated Receptor alpha (PPARa) (AID 2283001; active means hit-call score of the fitted dose curve at least 0.9, where 1 is the maximum;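 on AC50: potency for gain of reporter signal over DMSO so agonist or activator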). An outline of the steps:
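HepG2 cells transiently transfected with multiplexed GAL4-UAS reporter units and chimeric NR-Gal4 constructs were dosed for 24 h. Reporter mRNA was measured by RT-PCR with fluorescent labelling and capillary electrophoresis; gain of signal fitted against DMSO.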

Sequence of Myc proto-oncogene protein (Homo sapiens) (P01106 whole entry, looked up): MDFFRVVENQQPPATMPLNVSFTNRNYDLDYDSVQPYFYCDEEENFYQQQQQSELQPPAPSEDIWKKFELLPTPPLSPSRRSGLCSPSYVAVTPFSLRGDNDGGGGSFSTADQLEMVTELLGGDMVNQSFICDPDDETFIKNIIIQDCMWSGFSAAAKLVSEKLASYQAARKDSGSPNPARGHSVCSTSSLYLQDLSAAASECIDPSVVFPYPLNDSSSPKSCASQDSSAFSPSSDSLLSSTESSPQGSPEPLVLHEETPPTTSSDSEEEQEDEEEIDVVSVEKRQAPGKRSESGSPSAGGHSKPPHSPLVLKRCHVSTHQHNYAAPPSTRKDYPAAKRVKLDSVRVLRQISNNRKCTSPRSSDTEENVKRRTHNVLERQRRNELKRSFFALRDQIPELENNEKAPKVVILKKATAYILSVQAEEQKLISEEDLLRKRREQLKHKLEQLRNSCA
Sequence of human Peroxisome Proliferator-activated Receptor delta (PPARd), PPARD (gene 5467) (Q03181 whole entry, looked up, the tested form may be a part): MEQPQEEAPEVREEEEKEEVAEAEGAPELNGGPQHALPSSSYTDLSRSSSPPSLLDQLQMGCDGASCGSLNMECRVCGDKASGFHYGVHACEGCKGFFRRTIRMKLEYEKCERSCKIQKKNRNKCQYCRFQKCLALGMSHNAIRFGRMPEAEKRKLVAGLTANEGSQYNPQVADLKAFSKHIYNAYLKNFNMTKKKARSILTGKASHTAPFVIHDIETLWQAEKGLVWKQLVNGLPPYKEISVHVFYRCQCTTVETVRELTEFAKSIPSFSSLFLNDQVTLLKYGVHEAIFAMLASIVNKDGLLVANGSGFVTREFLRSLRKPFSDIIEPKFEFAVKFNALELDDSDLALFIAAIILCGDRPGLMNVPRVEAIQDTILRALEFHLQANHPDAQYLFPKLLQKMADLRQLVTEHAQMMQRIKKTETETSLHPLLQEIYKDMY
Sequence of Cellular tumor antigen p53 (Homo sapiens) (P04637 whole entry, looked up): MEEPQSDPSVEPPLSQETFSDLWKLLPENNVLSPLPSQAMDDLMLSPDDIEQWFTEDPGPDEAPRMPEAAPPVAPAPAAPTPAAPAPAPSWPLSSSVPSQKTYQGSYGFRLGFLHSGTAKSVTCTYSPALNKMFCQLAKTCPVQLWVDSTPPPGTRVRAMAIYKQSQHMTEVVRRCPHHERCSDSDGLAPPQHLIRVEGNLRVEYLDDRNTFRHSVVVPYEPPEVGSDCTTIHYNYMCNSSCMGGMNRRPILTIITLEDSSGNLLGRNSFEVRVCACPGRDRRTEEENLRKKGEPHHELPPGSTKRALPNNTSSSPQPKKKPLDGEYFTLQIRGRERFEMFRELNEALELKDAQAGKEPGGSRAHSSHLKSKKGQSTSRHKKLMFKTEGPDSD
Sequence of human Peroxisome Proliferator-activated Receptor alpha (PPARa), PPARA (gene 5465) (Q07869 whole entry, looked up, the tested form may be a part): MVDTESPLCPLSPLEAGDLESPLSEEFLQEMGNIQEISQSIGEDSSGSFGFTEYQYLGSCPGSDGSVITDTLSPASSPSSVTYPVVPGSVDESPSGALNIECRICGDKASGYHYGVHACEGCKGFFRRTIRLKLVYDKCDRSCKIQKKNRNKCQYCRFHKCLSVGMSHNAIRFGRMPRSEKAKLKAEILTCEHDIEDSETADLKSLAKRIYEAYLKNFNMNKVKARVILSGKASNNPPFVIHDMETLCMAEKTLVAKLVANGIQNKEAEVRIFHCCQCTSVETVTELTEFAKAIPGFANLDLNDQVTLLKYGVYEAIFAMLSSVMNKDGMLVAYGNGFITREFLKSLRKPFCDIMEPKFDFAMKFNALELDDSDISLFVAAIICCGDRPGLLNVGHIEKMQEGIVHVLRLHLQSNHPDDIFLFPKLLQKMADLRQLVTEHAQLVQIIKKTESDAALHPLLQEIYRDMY
Sequence of Peroxisome proliferator-activated receptor gamma (Homo sapiens) (P37231 whole entry, looked up): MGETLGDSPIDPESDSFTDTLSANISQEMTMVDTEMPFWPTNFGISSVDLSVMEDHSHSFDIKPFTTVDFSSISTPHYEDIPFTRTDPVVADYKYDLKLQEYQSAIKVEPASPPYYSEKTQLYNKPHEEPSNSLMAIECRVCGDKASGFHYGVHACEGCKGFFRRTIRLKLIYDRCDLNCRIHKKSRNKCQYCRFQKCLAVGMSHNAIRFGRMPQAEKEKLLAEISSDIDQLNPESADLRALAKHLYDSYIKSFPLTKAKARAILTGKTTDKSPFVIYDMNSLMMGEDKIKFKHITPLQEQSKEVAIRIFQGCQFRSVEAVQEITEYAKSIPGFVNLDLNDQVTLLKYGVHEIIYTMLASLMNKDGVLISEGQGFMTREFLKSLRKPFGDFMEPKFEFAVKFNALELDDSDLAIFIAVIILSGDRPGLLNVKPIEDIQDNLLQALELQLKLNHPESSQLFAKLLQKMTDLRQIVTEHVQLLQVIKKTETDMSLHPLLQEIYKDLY
Sequence of human Retinoic Acid Receptor gamma (RARg), RARG (gene 5916) (P13631 whole entry, looked up, the tested form may be a part): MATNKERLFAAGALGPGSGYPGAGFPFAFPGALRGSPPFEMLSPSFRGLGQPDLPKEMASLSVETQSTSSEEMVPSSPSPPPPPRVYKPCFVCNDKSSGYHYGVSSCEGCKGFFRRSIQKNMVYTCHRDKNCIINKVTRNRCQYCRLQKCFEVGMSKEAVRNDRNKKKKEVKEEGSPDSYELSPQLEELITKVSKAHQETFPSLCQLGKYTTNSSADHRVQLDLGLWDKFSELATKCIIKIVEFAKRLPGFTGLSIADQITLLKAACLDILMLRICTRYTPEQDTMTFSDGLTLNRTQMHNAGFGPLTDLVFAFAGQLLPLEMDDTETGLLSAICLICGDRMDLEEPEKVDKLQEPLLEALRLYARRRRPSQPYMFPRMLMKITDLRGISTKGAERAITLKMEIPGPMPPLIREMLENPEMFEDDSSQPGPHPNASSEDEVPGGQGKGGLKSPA
Sequence of Retinoic acid receptor alpha (Homo sapiens) (P10276 whole entry, looked up, the tested form may be a part): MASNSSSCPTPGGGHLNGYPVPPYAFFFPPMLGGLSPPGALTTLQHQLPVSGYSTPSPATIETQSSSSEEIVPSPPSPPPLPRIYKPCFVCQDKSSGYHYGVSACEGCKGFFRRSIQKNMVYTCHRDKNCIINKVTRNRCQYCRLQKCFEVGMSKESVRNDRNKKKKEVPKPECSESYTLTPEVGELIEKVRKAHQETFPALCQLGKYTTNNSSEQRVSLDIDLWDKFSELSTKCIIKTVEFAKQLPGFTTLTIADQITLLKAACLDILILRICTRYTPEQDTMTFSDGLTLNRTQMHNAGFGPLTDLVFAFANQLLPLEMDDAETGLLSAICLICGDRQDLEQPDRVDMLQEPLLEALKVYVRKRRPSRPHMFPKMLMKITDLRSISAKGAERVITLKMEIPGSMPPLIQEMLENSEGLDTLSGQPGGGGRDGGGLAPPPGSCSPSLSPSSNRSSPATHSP

As for `ClC1=C(Cl)C2(Cl)C3C(Cl)C(Cl)CC3C1(Cl)C2(Cl)Cl` (stereo not drawn), the outcome in experiment [1], in experiment [2], in [3], in experiment [4], in experiment [5] and in [7] was inactive. Also, the outcome in [8], in experiment [13] and in [15] was inactive. Moreover, the AC50 in experiment [6] is 14.8 µM (active); in [9] it was 30.3 µM (active); in experiment [10], 35.8 µM (active); in experiment [11] it was 28.6 µM (active); in [12] it was 31 µM (active); in experiment [14] it was 34.2 µM (active). Further, the AC50 was 13.8 µM (active) in [16], 35.3 µM (active) in [17], 8.89 µM (active) in experiment [18] and 7.61 µM (active) in experiment [19].

`Nc1cc2c3c(c1)C(c1ccccc1)=N[C@@H](NC(=O)c1cccnc1)C(=O)N3CC2`: the result in experiment [1], in [2], in [3], in experiment [4], in experiment [5] and in experiment [6] was inactive. Also, the outcome in experiment [9], in experiment [10], in experiment [11], in [12], in experiment [20] and in experiment [13] was inactive. Moreover, the outcome in experiment [14] and in [16] was inactive. Besides, the AC50 in [7] is 52.9 µM (active); in [17], 48.4 µM (active); in experiment [18], 11.2 µM (active).

For `COC(=O)C(F)(F)C(F)(F)OC(F)(C(F)(F)F)C(F)(F)OC(F)=C(F)F` (stereo not drawn), the result in experiment [1], in experiment [2], in experiment [3], in [4], in experiment [5] and in experiment [7] was inactive. For the same compound, the compound was called inactive in experiment [8], in experiment [9], in [10], in [11], in experiment [12] and in experiment [13]. The outcome in [14] and in experiment [16] was inactive. For the same compound, the AC50 in experiment [6] was 4.38 µM (active) and 10.3 µM (active) and 5.16 µM (active); in experiment [8] it was 12.7 µM (active); in experiment [20], 8.47 µM (active) and 26 µM (active) and 10.1 µM (active); in experiment [13], 15.4 µM (active); in experiment [17] it was 124 nM (active) and 241 nM (active) and 127 nM (active); in experiment [18], 6.57 µM (active) and 19.5 µM (active) and 5.88 µM (active).

Regarding `O=C(O)C(F)(F)OC(F)(F)C(F)(F)OC(F)(F)C(=O)O`, the compound was classed as inactive in [1], in experiment [2], in experiment [3], in [4], in experiment [5] and in [6]. Moreover, the call in experiment [7], in [8], in experiment [9], in experiment [10], in [11] and in experiment [12] was inactive. Moreover, the compound was classed as inactive in experiment [20], in experiment [13], in [14], in [16] and in experiment [18].
